# Data reported in PubChem BioAssay (NCATS).
# Inconclusive results are not listed. Activity calls are given as the source filed them. Calls come from the whole dose curve; as a rule, active = well fitted inhibition curve with a large enough effect; inconclusive = small, poorly fitted or top-dose-only effect; inactive = flat fitted curve, though single readings scatter.
# Tested on: CRL-7250
# Test: qHTS assay to identify novel small-molecules to repurpose for Merkel cell carcinoma treatment (AID 1296009); note: nearly all actives have a fitted effect of over 60% in size
# Conditions: MCC and control cell lines, CellTiter-Glo viability, 72 h; at 44.8 µM (top of the series) unless noted
# Method in brief: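 Cell viability, measured as CellTiter-Glo luminescence, was normalized between DMSO and no-cell wells. The cells had been exposed to 8- or 11-point compound dilutions for 72 hr at 37 degree celsius.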
row,Compound,outcome
1,Cc1nnc(C(=O)NC(C)(C)c2nc(C(=O)NCc3ccc(F)cc3)c(O)c(=O)n2C)o1,inactive
2,CC(=O)OCC(=O)[C@@]1(O)CCC2C3CCC4=CC(=O)CC[C@]4(C)C3[C@@H](O)C[C@@]21C (stereo partly specified),inactive
3,CC[N+](CC)(CC)CCOC(=O)C(C1CCCC1)C1CCCC1,inactive
4,O=C(Nc1ccc(C(=O)O)c(O)c1)c1ccccc1,inactive
5,COc1cc(N)c(Cl)cc1C(=O)NC1CCN(Cc2ccccc2)CC1,inactive
6,NC(N)=NC(=O)c1nc(Cl)c(N)nc1N,inactive
7,COc1ccc2[nH]c(S(=O)Cc3ncc(C)c(OC)c3C)nc2n1 (stereo unspecified),inactive
8,CCCc1cc(C(N)=S)ccn1,inactive
9,Cc1nc2sccn2c(=O)c1CCN1CCC(=C(c2ccc(F)cc2)c2ccc(F)cc2)CC1,inactive
10,CCCCCCCCCCCCCCCCC(C(=O)O)C(O)(CC(=O)O)C(=O)O (stereo unspecified),inactive
11,Cc1ccc(Cl)c(OCC(O)CNC(C)(C)C)c1 (stereo unspecified),inactive
12,CC1CCc2cc(F)cc3c(=O)c(C(=O)O)cn1c23 (stereo unspecified),inactive
13,CCCCC1(COC(=O)CCC(=O)O)C(=O)N(c2ccccc2)N(c2ccccc2)C1=O,inactive
14,CCNC(=O)NCc1cccc(Cl)c1,inactive
15,C[C@]12CC[C@@H]3c4ccc(O)cc4CC[C@H]3[C@@H]1CCC2=O,inactive
16,CC(C)C(=O)OCc1cccc(OC(=O)[C@@H]2N3C(=O)[C@@H](NC(=O)Cc4ccccc4)[C@H]3SC2(C)C)c1,inactive
17,COC1=C(OC)C(=O)C(CCCCCCCCCCO)=C(C)C1=O,inactive
18,Cc1cccc(C)c1NC(=O)C(C)N (stereo unspecified),inactive

row,Compound,outcome
1,CN(C)CCCOC1(Cc2ccccc2)CCCCCC1,inactive
2,N#Cc1cc(NC(=O)C(=O)O)c(Cl)c(NC(=O)C(=O)O)c1,inactive
3,CCCCC(=O)O[C@]1(C(=O)CO)CC[C@H]2[C@@H]3CCC4=CC(=O)CC[C@]4(C)[C@H]3[C@@H](O)C[C@@]21C,inactive
4,OC1C(O)C(O)C(O)C(O)C1O (stereo unspecified),inactive
5,O=C(OCC(COC(=O)c1cccnc1)(COC(=O)c1cccnc1)COC(=O)c1cccnc1)c1cccnc1,inactive
6,CSc1ccc(/C=C2/C(C)=C(CC(=O)O)c3cc(F)ccc32)cc1,inactive
7,O=c1ccc2ccccc2o1,inactive
8,CC(=O)NC(Cc1ccccc1)C(=O)O (stereo unspecified),inactive [at 92 µM]
9,C[C@H](O)C(=O)Nc1c(I)c(C(=O)NC(CO)CO)c(I)c(C(=O)NC(CO)CO)c1I,inactive
10,CN(C)C/C=C(/c1ccc(Br)cc1)c1cccnc1,inactive
11,CCCCNc1cc(C(=O)O)cc(S(N)(=O)=O)c1Oc1ccccc1,inactive
12,CCCCN(CCCC)C(C(N)=O)c1ccc(OC)cc1 (stereo unspecified),inactive
13,O=C(/C=C/c1ccccc1)NCCO,inactive
14,CCOC(=O)c1ccc(OC(=O)CCCCCN=C(N)N)cc1,inactive
15,Cc1c(Cl)cccc1Nc1ccccc1C(=O)O,inactive
16,C[C@]12CCC(=O)C=C1[C@@H]1C[C@@H]1[C@H]1[C@@H]3[C@@H]4C[C@@H]4[C@@]4(CCC(=O)O4)[C@@]3(C)CC[C@@H]12,inactive
17,CO/N=C(\C(=O)O)c1csc(NC(=O)CCl)n1,inactive
18,OC(CCN1CCCCC1)(c1ccccc1)c1ccccc1,inactive
